Bioassay records: PubChem BioAssay, several laboratories
Most compounds without a hit are left out; they make up all but 0.75% or so of the library.
Mtb BioA inh – blocks M. tuberculosis BioA enzyme activity; AID 602481; purified M. tuberculosis BioA enzyme, plate reader; 360,000 tested, 0.096% active; inhibition, % at 9.99 µM; in the data active = inhibition above about 40%
TcdB GH inh – inhibitors of Clostridioides difficile toxin B glycohydrolase; P18177; TcdB glycohydrolase enzymatic assay, plate reader; inhibition, % at 9.99 µM; 350,000 tested, 0.24% active; AID 652162; in the data active = inhibition above about 10%
Target sequence (P18177 whole entry, looked up): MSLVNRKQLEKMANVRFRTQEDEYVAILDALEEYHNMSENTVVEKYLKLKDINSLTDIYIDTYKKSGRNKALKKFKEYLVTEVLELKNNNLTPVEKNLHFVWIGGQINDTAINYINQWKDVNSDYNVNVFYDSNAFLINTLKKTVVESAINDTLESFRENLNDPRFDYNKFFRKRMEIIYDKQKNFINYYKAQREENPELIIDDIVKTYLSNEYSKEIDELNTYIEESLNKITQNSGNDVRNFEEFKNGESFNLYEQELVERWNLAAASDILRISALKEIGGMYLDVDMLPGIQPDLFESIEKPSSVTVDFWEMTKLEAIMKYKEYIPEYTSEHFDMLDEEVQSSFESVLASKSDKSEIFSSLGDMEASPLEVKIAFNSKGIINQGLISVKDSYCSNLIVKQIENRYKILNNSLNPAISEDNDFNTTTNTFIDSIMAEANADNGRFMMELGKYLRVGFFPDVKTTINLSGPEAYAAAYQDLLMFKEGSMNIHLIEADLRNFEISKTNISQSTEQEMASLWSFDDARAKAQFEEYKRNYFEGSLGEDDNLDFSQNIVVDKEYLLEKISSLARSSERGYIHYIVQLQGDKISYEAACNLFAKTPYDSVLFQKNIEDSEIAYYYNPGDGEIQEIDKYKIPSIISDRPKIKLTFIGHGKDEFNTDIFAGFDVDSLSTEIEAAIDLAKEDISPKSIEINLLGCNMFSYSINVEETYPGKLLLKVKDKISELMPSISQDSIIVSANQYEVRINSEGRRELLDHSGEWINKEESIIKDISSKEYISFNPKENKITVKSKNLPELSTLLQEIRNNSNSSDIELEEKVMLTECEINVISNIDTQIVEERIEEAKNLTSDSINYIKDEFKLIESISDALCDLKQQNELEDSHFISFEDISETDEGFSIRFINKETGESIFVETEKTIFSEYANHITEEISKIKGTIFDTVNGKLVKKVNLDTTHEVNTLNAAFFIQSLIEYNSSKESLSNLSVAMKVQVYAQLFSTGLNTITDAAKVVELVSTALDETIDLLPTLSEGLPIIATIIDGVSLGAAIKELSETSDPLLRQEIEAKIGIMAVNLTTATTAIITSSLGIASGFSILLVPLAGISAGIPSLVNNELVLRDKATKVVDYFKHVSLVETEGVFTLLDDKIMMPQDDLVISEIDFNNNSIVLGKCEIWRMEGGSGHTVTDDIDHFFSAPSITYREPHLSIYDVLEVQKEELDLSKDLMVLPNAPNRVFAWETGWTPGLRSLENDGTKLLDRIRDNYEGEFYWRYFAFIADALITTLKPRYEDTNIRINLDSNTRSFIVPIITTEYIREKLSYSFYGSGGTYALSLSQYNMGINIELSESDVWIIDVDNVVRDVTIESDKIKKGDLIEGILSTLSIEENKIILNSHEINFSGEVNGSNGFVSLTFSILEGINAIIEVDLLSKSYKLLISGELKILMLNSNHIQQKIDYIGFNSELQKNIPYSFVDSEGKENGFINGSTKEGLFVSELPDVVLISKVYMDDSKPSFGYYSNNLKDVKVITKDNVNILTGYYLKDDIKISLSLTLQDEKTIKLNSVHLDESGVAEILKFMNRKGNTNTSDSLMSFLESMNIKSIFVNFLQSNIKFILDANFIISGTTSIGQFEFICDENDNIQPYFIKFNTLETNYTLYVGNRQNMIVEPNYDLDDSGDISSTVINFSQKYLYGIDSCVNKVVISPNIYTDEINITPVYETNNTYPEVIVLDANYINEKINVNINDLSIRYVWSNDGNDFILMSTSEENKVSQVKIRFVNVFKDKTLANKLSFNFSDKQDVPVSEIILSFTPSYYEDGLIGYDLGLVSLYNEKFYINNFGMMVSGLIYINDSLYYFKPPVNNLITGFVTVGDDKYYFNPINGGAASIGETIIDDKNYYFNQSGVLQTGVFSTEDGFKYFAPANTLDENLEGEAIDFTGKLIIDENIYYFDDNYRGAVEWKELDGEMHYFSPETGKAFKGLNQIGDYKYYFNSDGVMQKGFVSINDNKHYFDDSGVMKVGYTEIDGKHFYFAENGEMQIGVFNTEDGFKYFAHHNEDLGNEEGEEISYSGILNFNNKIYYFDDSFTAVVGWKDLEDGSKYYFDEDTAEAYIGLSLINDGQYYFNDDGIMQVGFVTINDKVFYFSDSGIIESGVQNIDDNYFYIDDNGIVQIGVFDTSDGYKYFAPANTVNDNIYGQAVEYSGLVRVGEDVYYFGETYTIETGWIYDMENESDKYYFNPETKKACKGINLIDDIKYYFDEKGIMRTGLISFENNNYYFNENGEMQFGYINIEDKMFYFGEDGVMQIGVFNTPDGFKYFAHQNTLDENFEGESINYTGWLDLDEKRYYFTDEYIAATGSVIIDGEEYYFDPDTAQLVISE
Sa ugtP lethal – compounds lethal to S. aureus RN4220 ugtP deletion mutant; OD600 growth, 16 h; growth inhibition, % (test concentration not listed); 330,000 tested, 0.54% active; AID 1259309; in the data active = growth inhibition above about 68%;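 note: plate controls were untreated wells for no effect and antibiotic for full effect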
Yp Topo-I inh – blocks Yersinia pestis topoisomerase I activity; 360,000 tested, 0.064% active; activity, % at 10 µM; Y. pestis Topo-I cleavage product accumulation, plate reader; in the data active = activity above about 50%, passing the limit was not always enough
Sa RN4220 lethal – kills Staphylococcus aureus RN4220 | S. aureus RN4220 growth, OD600, 16 h | inhibition, % (test concentration not listed) | 330,000 tested, 0.33% active; in the data active = inhibition above about 85%;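 note: plate controls were untreated cells for no effect and reference antibiotic for full effect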
Mtb hypoxia inh – inhibitors of hypoxia-regulated fluorescent reporter in Mycobacterium tuberculosis. M. tuberculosis hypoxia-regulated fluorescent reporter, fluorescence. fluorescence inhibition, % (concentration not given with the values). 300,000 tested, 0.1% active; in the data active = fluorescence inhibition mostly above about 23%, no sharp cut-off; inactive = mostly below about 17%
Active calls of the source: *.

For COc1cccc(-c2nc(=S)c3c(n2Cc2ccco2)CCCC3)c1 the results were Mtb BioA inh 0, Sa ugtP lethal 85*, Yp Topo-I inh -1, Sa RN4220 lethal -3 and Mtb hypoxia inh 6.
Screening COc1ccc(CNC(=O)c2cccs2)cc1 returned Mtb BioA inh 3, Sa ugtP lethal -4, Yp Topo-I inh 1 and Sa RN4220 lethal 3.
For Cc1ccc2c(c1)sc[n+]2Cc1ccccc1 the results were Mtb BioA inh -2, TcdB GH inh 1, Sa ugtP lethal 99*, Yp Topo-I inh 18, Sa RN4220 lethal 21 and Mtb hypoxia inh 13.
Screening CC(C)(C)C(=O)NC(=S)NNC(=O)c1ccc(-c2ccccc2)cc1 returned Mtb BioA inh 0, Sa ugtP lethal 89, Yp Topo-I inh 7, Sa RN4220 lethal 92* and Mtb hypoxia inh 8.
Cc1cccc2[nH]c3c(N4CC=C(c5ccc(F)cc5)CC4)ncnc3c12 was read as Mtb BioA inh -1, TcdB GH inh 1, Sa ugtP lethal 89*, Yp Topo-I inh 11, Sa RN4220 lethal 73 and Mtb hypoxia inh 20.
For CCOC(=O)[C@]12Cc3cc(N(C)C)ccc3C1N(Cc1ccccc1)C(=O)c1ccccc12 (some centres undefined) the results were Sa ugtP lethal 8, Sa RN4220 lethal 2 and Mtb hypoxia inh -5.
`CCOC1OC(C(=O)N2CCN(C)CC2)=CC(C(C)(C)C)C1CCCO` (centres undefined) gave Sa ugtP lethal -1, Sa RN4220 lethal 4 and Mtb hypoxia inh -1.
Screening O=C(OC1CCOC1=O)c1cc(-c2cccs2)nc2ccccc12 (centres undefined) returned Mtb BioA inh 1, TcdB GH inh 1, Sa ugtP lethal 4, Yp Topo-I inh 0, Sa RN4220 lethal 2 and Mtb hypoxia inh -3.
For O=C(O)c1cn(-c2ccccc2)nc1-c1ccncc1 the results were Mtb BioA inh 0, Sa ugtP lethal 5, Yp Topo-I inh -8 and Sa RN4220 lethal 0.
COc1ccc(NS(=O)(=O)c2cc(N=Nc3c(O)[nH]c(=O)[nH]c3=O)ccc2Cl)cc1 was read as Mtb BioA inh 1, TcdB GH inh 11*, Sa ugtP lethal 0, Yp Topo-I inh 2, Sa RN4220 lethal 4 and Mtb hypoxia inh 4.
For C[C@H]1c2cccc(O)c2C(O)=C2C(=O)[C@]3(O)C(O)=C(C(N)=O)C(=O)[C@@H](N(C)C)[C@@H]3[C@@H](O)[C@@H]21 the results were Mtb BioA inh 0 and Yp Topo-I inh -16.
For COc1cc(OC)c(NC(=S)Nc2cccc(C(C)=O)c2)cc1Cl the results were Sa ugtP lethal -2, Yp Topo-I inh -7, Sa RN4220 lethal 13 and Mtb hypoxia inh 10.
For CC1=NCCc2c1[nH]c1cc(O)ccc21 the results were Mtb BioA inh inactive, TcdB GH inh 42*, Sa ugtP lethal 1, Yp Topo-I inh -11, Sa RN4220 lethal 6 and Mtb hypoxia inh 0.
`O=C(NCc1ccccc1)[C@]1(C(F)(F)F)CC(CCc2ccccc2)CCCO1` (some centres undefined) gave Sa ugtP lethal 3, Sa RN4220 lethal 1 and Mtb hypoxia inh 0.
O=[N+]([O-])c1ccc(NC(=S)NCCc2ccccc2)cc1 was read as TcdB GH inh 1, Sa ugtP lethal -31, Yp Topo-I inh -9, Sa RN4220 lethal 9 and Mtb hypoxia inh 2.
Screening Cc1n[nH]c(C)c1N1C(=O)c2cccc3cc(Br)cc(c23)C1=O returned Mtb BioA inh 58*, Sa ugtP lethal -5, Yp Topo-I inh 8, Sa RN4220 lethal -1 and Mtb hypoxia inh -3.
CCNC(=O)C[C@H]1CC[C@@H]2[C@@H](COc3ccc(NC(C)=O)cc3C(=O)N2C)O1 was read as Mtb BioA inh -2 and TcdB GH inh 25*.
`CCC[C@@H](CN1CCC[C@H]1CN1C(N)=NC[C@@H]1Cc1ccccc1)N1C[C@@H]([C@H](C)CC)N(CCCC2CCCC2)C1=N` gave Mtb BioA inh 1 and Yp Topo-I inh 1.
NS(=O)(=O)c1ccc(N2N=C(c3ccccc3)CC2c2cccc(F)c2)cc1 (centres undefined) was read as Mtb BioA inh 0, TcdB GH inh 0, Sa ugtP lethal -26, Yp Topo-I inh 11, Sa RN4220 lethal 11 and Mtb hypoxia inh -2.
CC1(C)C2CCC1(C)C(OCC[N+](C)(C)CC(=O)OC1CCCCC1)C2 (centres undefined) was read as Mtb BioA inh -1, TcdB GH inh 2, Sa ugtP lethal 100*, Yp Topo-I inh 4 and Sa RN4220 lethal 77.
For C[C@H]1COc2c(N3CCN(C)CC3)c(F)cc3c(=O)c(C(=O)O)cn1c23 the results were Mtb BioA inh -4, TcdB GH inh 2 and Yp Topo-I inh -11.
